Data published in PubChem BioAssay AID1117273 (Broad Institute, 2014).
Activity calls are given as the source filed them. No rule for the calls is given here.

Experiment: inhibitors of orthopox early gene expression, dose response, cell-based, single fluorophore reporter, dry powder (AID 1117273)
Conditions: orthopoxvirus-infected cells, early gene fluorescent reporter; at 10 µM; stronger effect = higher value

Compound	inhibition
Cc1ccc(-c2ccc(CN(C)C[C@@H]3Oc4cc(C#C[C@@H](C)O)ccc4S(=O)(=O)N([C@@H](C)CO)C[C@@H]3C)cc2)cc1	32.5% (inactive)
C[C@@H](O)C#Cc1ccc2c(c1)O[C@@H](CN(C)Cc1ccc(-c3ccc(Cl)cc3)cc1)[C@@H](C)CN([C@@H](C)CO)S2(=O)=O	17.2% (inactive)
Cc1cccc(-c2ccc(CN(C)C[C@@H]3Oc4cc(C#C[C@@H](C)O)ccc4S(=O)(=O)N([C@@H](C)CO)C[C@@H]3C)cc2)c1	48% (inactive)
C[C@@H](O)C#Cc1ccc2c(c1)O[C@@H](CN(C)Cc1ccc(-c3ccccc3Cl)cc1)[C@@H](C)CN([C@@H](C)CO)S2(=O)=O	59.3% (inactive)
C[C@@H](O)C#Cc1ccc2c(c1)O[C@@H](CN(C)Cc1ccc(-c3cccc(Cl)c3)cc1)[C@@H](C)CN([C@@H](C)CO)S2(=O)=O	48.5% (inactive)
COc1ccccc1-c1ccc(CN(C)C[C@@H]2Oc3cc(C#C[C@@H](C)O)ccc3S(=O)(=O)N([C@@H](C)CO)C[C@@H]2C)cc1	-12.9% (inactive)
Cc1ccccc1-c1ccc(CN(C)C[C@@H]2Oc3cc(C#C[C@@H](C)O)ccc3S(=O)(=O)N([C@@H](C)CO)C[C@@H]2C)cc1	63.3% (inactive)
